According to PubChem BioAssay (NCI):
This is part of a sample that, as a whole, favours compounds with a hit. Of some 83,000 tested, about 20% had one in any assay.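 For each line, cells grew in 96-well plates with the test compound present at a single concentration for 48 hours.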 Active and inactive are the calls of the source. How the source made its calls: active means growth percent below 10; inactive means the rest.

Columns and labels:
Assay in all cases: NCI-60 one-dose screen, 48 h (100 = growth as untreated, 0 = no growth, -100 = all killed)
Conditions in all cases: 10 µM unless noted
RPMI-8226 leukemia = tested on: RPMI-8226 leukemia
OVCAR-8 ovarian = tested on: OVCAR-8 ovarian
OVCAR-5 ovarian = tested on: OVCAR-5 ovarian
OVCAR-4 ovarian = tested on: OVCAR-4 ovarian
SK-OV-3 ovarian = tested on: SK-OV-3 ovarian
IGROV1 ovarian = tested on: IGROV1 ovarian
OVCAR-3 ovarian = tested on: OVCAR-3 ovarian
HS 578T breast = tested on: HS 578T breast
NCI/ADR-RES ovarian = tested on: NCI/ADR-RES ovarian
T-47D breast = tested on: T-47D breast
BT-549 breast = tested on: BT-549 breast
MDA-MB-435 melanoma = tested on: MDA-MB-435 melanoma
SW-620 colon = tested on: SW-620 colon
MCF7 breast = tested on: MCF7 breast
HCT-116 colon = tested on: HCT-116 colon
HCC-2998 colon = tested on: HCC-2998 colon
KM12 colon = tested on: KM12 colon

Measured: growth

COc1cc(C(=O)N2CCN(c3ccccc3)CC2)c2ccccc2n1
active: SK-OV-3 ovarian 5.77% | OVCAR-3 ovarian -33.5% | NCI/ADR-RES ovarian -43.6% | MDA-MB-435 melanoma -24.2% | HCT-116 colon 8.75% | HCC-2998 colon -20.3% | KM12 colon 2.35%
inactive: RPMI-8226 leukemia 35.1% | OVCAR-8 ovarian 14.3% | OVCAR-5 ovarian 39.4% | OVCAR-4 ovarian 57.5% | IGROV1 ovarian 17.4% | HS 578T breast 27% | T-47D breast 51.1% | BT-549 breast 12.7% | SW-620 colon 25.2% | MCF7 breast 15.8%

CC(CO)(CO)C(=O)O
inactive: RPMI-8226 leukemia 97.2% | OVCAR-8 ovarian 111% | OVCAR-5 ovarian 98.2% | OVCAR-4 ovarian 105% | SK-OV-3 ovarian 105% | IGROV1 ovarian 126% | OVCAR-3 ovarian 106% | HS 578T breast 98.8% | T-47D breast 95.5% | BT-549 breast 109% | MDA-MB-435 melanoma 105% | SW-620 colon 104% | MCF7 breast 101% | HCT-116 colon 102% | HCC-2998 colon 94.6% | KM12 colon 106%

O=c1cc(Cl)nc2ccccn12
inactive: RPMI-8226 leukemia 114% | OVCAR-8 ovarian 110% | OVCAR-5 ovarian 101% | OVCAR-4 ovarian 120% | SK-OV-3 ovarian 110% | IGROV1 ovarian 96.5% | OVCAR-3 ovarian 100% | HS 578T breast 104% | NCI/ADR-RES ovarian 104% | T-47D breast 103% | BT-549 breast 107% | MDA-MB-435 melanoma 108% | SW-620 colon 105% | MCF7 breast 91.4% | HCT-116 colon 99.6% | HCC-2998 colon 102% | KM12 colon 96.6%

CCCCc1ccc2nc(NC(=O)OC)[nH]c2c1
inactive: OVCAR-8 ovarian 11.6% | OVCAR-5 ovarian 23% | OVCAR-4 ovarian 59.4% | SK-OV-3 ovarian 15.2% | IGROV1 ovarian 15.8% | T-47D breast 76.8% | BT-549 breast 31.1% | MCF7 breast 12.8%
active: RPMI-8226 leukemia -26.4% | OVCAR-3 ovarian -57.8% | HS 578T breast 8.57% | NCI/ADR-RES ovarian -1.32% | MDA-MB-435 melanoma 0.507% | HCT-116 colon 7.36% | HCC-2998 colon -43.3% | KM12 colon -12.2%

CCCCn1cnc2c(=O)[nH]cnc21
inactive: RPMI-8226 leukemia 108% | OVCAR-8 ovarian 115% | OVCAR-5 ovarian 98.7% | OVCAR-4 ovarian 113% | SK-OV-3 ovarian 104% | IGROV1 ovarian 115% | OVCAR-3 ovarian 113% | HS 578T breast 115% | NCI/ADR-RES ovarian 113% | T-47D breast 97.8% | BT-549 breast 105% | MDA-MB-435 melanoma 100% | SW-620 colon 117% | MCF7 breast 98.2% | HCT-116 colon 107% | HCC-2998 colon 117% | KM12 colon 132%

NC(=S)N/N=C/c1ccc(OC(=O)COc2ccc(Cl)cc2)cn1
inactive: RPMI-8226 leukemia 59.1% | OVCAR-8 ovarian 23.9% | OVCAR-5 ovarian 120% | OVCAR-4 ovarian 59.2% | SK-OV-3 ovarian 82.1% | IGROV1 ovarian 46.5% | OVCAR-3 ovarian 56.4% | HS 578T breast 114% | T-47D breast 33.9% | BT-549 breast 55% | MDA-MB-435 melanoma 59.1% | SW-620 colon 46.3% | MCF7 breast 23.6% | HCT-116 colon 39.7% | KM12 colon 64.8%

COC(=O)C1=C(C)C(=O)CC1
inactive: RPMI-8226 leukemia 110% | OVCAR-8 ovarian 109% | OVCAR-5 ovarian 99.6% | OVCAR-4 ovarian 119% | SK-OV-3 ovarian 112% | IGROV1 ovarian 112% | OVCAR-3 ovarian 114% | NCI/ADR-RES ovarian 135% | T-47D breast 127% | BT-549 breast 114% | MDA-MB-435 melanoma 121% | SW-620 colon 106% | MCF7 breast 97.4% | HCT-116 colon 103% | HCC-2998 colon 116% | KM12 colon 121%

C=C1CC2(OC1=O)C(=O)N(C)c1ccc(I)cc12 (configuration not stated)
inactive: SK-OV-3 ovarian 67.6%
active: RPMI-8226 leukemia -60% | OVCAR-8 ovarian -8.98% | OVCAR-5 ovarian -10.3% | OVCAR-4 ovarian -87.6% | IGROV1 ovarian -66.9% | OVCAR-3 ovarian -96.9% | HS 578T breast -5.25% | NCI/ADR-RES ovarian -66% | T-47D breast -82.6% | MDA-MB-435 melanoma -64.8% | SW-620 colon -76.3% | MCF7 breast -66.8% | HCT-116 colon -92.6% | HCC-2998 colon -89.3% | KM12 colon 2.99%

CCOC(=O)c1cc(C)[nH]c(=O)c1C#N
inactive: RPMI-8226 leukemia 80.4% | OVCAR-8 ovarian 108% | OVCAR-5 ovarian 105% | OVCAR-4 ovarian 107% | SK-OV-3 ovarian 95.4% | IGROV1 ovarian 118% | OVCAR-3 ovarian 105% | HS 578T breast 107% | NCI/ADR-RES ovarian 109% | T-47D breast 107% | BT-549 breast 92.9% | MDA-MB-435 melanoma 86% | SW-620 colon 107% | MCF7 breast 104% | HCT-116 colon 99.9% | KM12 colon 103%

CCOc1ccc2c(c1)c(C)cc(C)[n+]2CC
inactive: RPMI-8226 leukemia 52.1% | OVCAR-8 ovarian 62.4% | OVCAR-5 ovarian 98.5% | OVCAR-4 ovarian 58.8% | SK-OV-3 ovarian 83.4% | IGROV1 ovarian 82.3% | OVCAR-3 ovarian 76.2% | HS 578T breast 104% | NCI/ADR-RES ovarian 113% | T-47D breast 69.5% | BT-549 breast 33.8% | MDA-MB-435 melanoma 73.9% | SW-620 colon 84% | MCF7 breast 72.3% | HCT-116 colon 54.5% | HCC-2998 colon 82.9% | KM12 colon 17.6%

CCOC(=O)C1(N)CCCCC1
inactive: RPMI-8226 leukemia 110% | OVCAR-8 ovarian 107% | OVCAR-5 ovarian 94.6% | OVCAR-4 ovarian 121% | SK-OV-3 ovarian 100% | IGROV1 ovarian 85.4% | OVCAR-3 ovarian 112% | HS 578T breast 88.6% | NCI/ADR-RES ovarian 98.7% | T-47D breast 93.4% | BT-549 breast 113% | MDA-MB-435 melanoma 99.2% | SW-620 colon 103% | MCF7 breast 97.1% | HCT-116 colon 96% | HCC-2998 colon 101% | KM12 colon 107%

O=c1n(CC2CO2)c(=O)n(CC2CO2)n1CC1CO1 (configuration not stated)
inactive: RPMI-8226 leukemia 57.5% | OVCAR-8 ovarian 75% | OVCAR-5 ovarian 130% | OVCAR-4 ovarian 85.2% | SK-OV-3 ovarian 49.2% | OVCAR-3 ovarian 72.7% | HS 578T breast 90.5% | NCI/ADR-RES ovarian 65.5% | T-47D breast 52.4% | BT-549 breast 54.4% | MDA-MB-435 melanoma 90.4% | SW-620 colon 66.3% | MCF7 breast 31% | HCT-116 colon 57.7% | HCC-2998 colon 75.2% | KM12 colon 84.4%
active: IGROV1 ovarian -4.87%

Oc1cccnc1CN1CCCC1
inactive: RPMI-8226 leukemia 100% | OVCAR-8 ovarian 94.7% | OVCAR-5 ovarian 97.9% | OVCAR-4 ovarian 108% | SK-OV-3 ovarian 103% | IGROV1 ovarian 102% | OVCAR-3 ovarian 117% | HS 578T breast 104% | NCI/ADR-RES ovarian 108% | T-47D breast 95.2% | MDA-MB-435 melanoma 107% | MCF7 breast 93.9% | HCT-116 colon 116% | KM12 colon 113%

CCOP(=O)(NC(c1ccccc1)c1ccccc1)OCC
inactive: RPMI-8226 leukemia 104% | OVCAR-8 ovarian 98.1% | OVCAR-5 ovarian 108% | OVCAR-4 ovarian 106% | SK-OV-3 ovarian 107% | IGROV1 ovarian 92.2% | OVCAR-3 ovarian 112% | NCI/ADR-RES ovarian 104% | T-47D breast 90.4% | BT-549 breast 105% | MDA-MB-435 melanoma 110% | SW-620 colon 103% | MCF7 breast 92.7% | HCT-116 colon 93.8% | HCC-2998 colon 110% | KM12 colon 114%

Cc1ccc(N2C(=O)c3cccc4c(N)c(S(=O)(=O)O)cc(c34)C2=O)cc1
inactive: RPMI-8226 leukemia 104% | OVCAR-8 ovarian 107% | OVCAR-5 ovarian 84.7% | OVCAR-4 ovarian 117% | SK-OV-3 ovarian 106% | IGROV1 ovarian 35.6% | OVCAR-3 ovarian 121% | HS 578T breast 106% | T-47D breast 112% | BT-549 breast 131% | MDA-MB-435 melanoma 115% | SW-620 colon 109% | MCF7 breast 110% | HCT-116 colon 102% | HCC-2998 colon 104% | KM12 colon 99.3%

CN1C(=O)NC(c2ccc(Cl)cc2)(c2ccc(Cl)cc2)C1=O
inactive: RPMI-8226 leukemia 84.2% | OVCAR-8 ovarian 102% | OVCAR-5 ovarian 112% | OVCAR-4 ovarian 96.4% | SK-OV-3 ovarian 115% | IGROV1 ovarian 91% | OVCAR-3 ovarian 104% | HS 578T breast 90.4% | NCI/ADR-RES ovarian 86.8% | T-47D breast 94.2% | MDA-MB-435 melanoma 97.3% | SW-620 colon 103% | MCF7 breast 102% | HCT-116 colon 88.2% | HCC-2998 colon 101%

CN(C)Cc1ccccn1
inactive: RPMI-8226 leukemia 90.9% | OVCAR-8 ovarian 101% | OVCAR-5 ovarian 102% | OVCAR-4 ovarian 106% | SK-OV-3 ovarian 112% | IGROV1 ovarian 102% | OVCAR-3 ovarian 117% | HS 578T breast 114% | T-47D breast 102% | BT-549 breast 101% | MDA-MB-435 melanoma 103% | SW-620 colon 103% | MCF7 breast 97% | HCT-116 colon 99.8% | HCC-2998 colon 119% | KM12 colon 111%

CN=S(=O)(OCCCCCOS(=O)(=NC)c1ccc(C)cc1)c1ccc(C)cc1 (configuration not stated)
inactive: RPMI-8226 leukemia 75.2% | OVCAR-8 ovarian 95% | OVCAR-5 ovarian 106% | OVCAR-4 ovarian 82.8% | SK-OV-3 ovarian 100% | IGROV1 ovarian 13.6% | OVCAR-3 ovarian 104% | HS 578T breast 90.1% | NCI/ADR-RES ovarian 89.7% | T-47D breast 88.5% | MDA-MB-435 melanoma 91.9% | SW-620 colon 84.9% | MCF7 breast 87.6% | HCT-116 colon 75.2% | HCC-2998 colon 91.5%

CCN(Cc1ccc(Cl)c(Cl)c1)c1ccc2nc(N)nc(N)c2c1C
inactive: BT-549 breast 46.4%
active: RPMI-8226 leukemia -54% | OVCAR-8 ovarian -59.9% | OVCAR-5 ovarian -100% | OVCAR-4 ovarian -88.2% | SK-OV-3 ovarian -97.6% | IGROV1 ovarian -79% | OVCAR-3 ovarian -93.2% | HS 578T breast -42.5% | NCI/ADR-RES ovarian -94.4% | T-47D breast -78% | MDA-MB-435 melanoma -77.4% | SW-620 colon -78.2% | MCF7 breast -92.9% | HCT-116 colon -82.4% | HCC-2998 colon -93.6% | KM12 colon -92.6%

O=C(N/N=C\c1ccc(Cl)cc1Cl)c1ccncc1
inactive: RPMI-8226 leukemia 91.5% | OVCAR-8 ovarian 101% | OVCAR-5 ovarian 105% | OVCAR-4 ovarian 106% | SK-OV-3 ovarian 117% | IGROV1 ovarian 96.3% | OVCAR-3 ovarian 113% | HS 578T breast 123% | NCI/ADR-RES ovarian 102% | T-47D breast 96.6% | BT-549 breast 65.7% | MDA-MB-435 melanoma 105% | SW-620 colon 111% | MCF7 breast 87.2% | HCT-116 colon 101% | KM12 colon 112%
